Screens (PubChem BioAssay)
eIF4H FP inh – inhibitors of RNA binding by human eIF4H | Q15056 | eIF4H fluorescence polarization binding assay | inhibition, % at 35 µM | 290,000 compounds, 0.94% hits;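 note: calls also rest on retests at 20 µM and on dose response follow-up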
A3G deaminase – inhibitors of human APOBEC3G DNA deaminase. Q9HC16. recombinant A3G, ssDNA deamination FAM/TAMRA fluorescence. inhibition, % at 20 µM. 330,000 compounds, 0.28% hits;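 active = inhibition of at least 40% at 20 µM, with no more than 30% in the related APOBEC3A deaminase screen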;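 note: plate controls were DMSO wells with A3G for no effect and wells lacking A3G enzyme for full effect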
A3A deaminase – human APOBEC3A DNA deaminase inhibition. P31941. recombinant A3A, FAM/TAMRA ssDNA deamination fluorescence. inhibition, % at 20 µM. 330,000 compounds, 0.41% hits. AID 493011;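 active = at least 40% inhibition at 20 µM here, with at most 30% in a related deaminase screen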;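 note: plate controls were A3A with DMSO for no effect and wells lacking A3A enzyme for full effect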
PABP FP inh – blocks human PABP binding to poly(A) RNA; P11940; fluorescence polarization; calls only at 35 µM; 290,000 compounds, 1% hits;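 note: calls also rest on retests at 20 µM and on dose response follow-up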
Target sequence (P11940 whole entry, looked up): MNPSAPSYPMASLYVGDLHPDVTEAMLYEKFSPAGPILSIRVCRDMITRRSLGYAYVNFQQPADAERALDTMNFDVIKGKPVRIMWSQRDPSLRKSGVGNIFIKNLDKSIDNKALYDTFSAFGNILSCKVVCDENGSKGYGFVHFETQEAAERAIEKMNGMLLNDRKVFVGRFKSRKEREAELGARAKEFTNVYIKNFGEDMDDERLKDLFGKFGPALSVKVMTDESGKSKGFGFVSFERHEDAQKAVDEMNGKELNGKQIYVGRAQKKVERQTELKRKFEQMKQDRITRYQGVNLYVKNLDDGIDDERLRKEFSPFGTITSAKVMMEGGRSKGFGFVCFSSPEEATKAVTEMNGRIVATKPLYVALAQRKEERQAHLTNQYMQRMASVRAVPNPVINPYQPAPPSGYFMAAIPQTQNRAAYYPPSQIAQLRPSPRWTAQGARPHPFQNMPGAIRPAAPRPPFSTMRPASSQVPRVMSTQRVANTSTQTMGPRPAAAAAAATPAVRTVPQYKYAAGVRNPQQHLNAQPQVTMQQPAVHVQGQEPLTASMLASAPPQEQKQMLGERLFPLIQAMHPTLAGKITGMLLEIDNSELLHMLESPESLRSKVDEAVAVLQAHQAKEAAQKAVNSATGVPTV
PHOSPHO1 block – inhibitors of human PHOSPHO1 phosphatase; 290,000 compounds, 1.1% hits; inhibition, % at 13.3 µM; recombinant PHOSPHO1, absorbance phosphatase assay; AID 1565; in the data active = inhibition above about 60%
PABP1 MLLE inh – blocks PAM2 peptide binding to the PABP1 MLLE domain; P11940; GST-MLLE / FITC-PAM2 fluorescence polarization; inhibition, % at 20 µM; 360,000 compounds, 0.36% hits; AID 588489; in the data active = inhibition above about 35%, passing the limit was not always enough;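 note: plate controls were DMSO wells with GST-MLLE for no effect and wells lacking GST-MLLE protein for full effect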
An asterisk follows results filed as active; i = inactive; ? = inconclusive; . = no result shown; + = active, no number. Most compounds without a hit are left out; they make up all but 2.6% or so of the library. Unless noted, the rule behind the calls is not given here.

SMILES	eIF4H FP inh	A3G deaminase	A3A deaminase	PABP FP inh	PHOSPHO1 block	PABP1 MLLE inh
Cc1cccc(SC2CCN(Cc3nc(CC4CC4)no3)CC2)c1	-1	0	4	i	35	-2
Cc1ccc(-n2c(C)cc(C(=O)CSc3n[nH]c(N)n3)c2C)cc1	-3	-7	-2	i	-27	-21
CCN1CCc2c(sc(NC(=O)c3ccc4ccccc4c3)c2C(N)=O)C1	?	4	-4	?	33	-57
S=C(NCC1CCCO1)N1CCN(c2nc(-c3ccccc3)cs2)CC1 (stereo unspecified)	-5	-10	-9	i	20	-119
O=C(NC(=S)N1CCCC1)c1ccccc1F	.	-7	1	.	.	44*
CCN(CC)c1ccc(NC(=O)CCS(=O)(=O)c2ccc(Br)cc2)c(C)c1	93*	86	70	+	6	-10
O=C1c2ccccc2C(=O)N1CN(C(=O)c1ccccc1)c1ccc(O)cc1	0	-1	1	i	-7	15
COc1ccnc(CN(C)C(=O)C2CCC(=O)N(CCN(C)C)C2)c1 (stereo unspecified)	54*	-5	-4	i	50	-8
